Assay outcomes from PubChem BioAssay.
Compounds with a hit are over-represented: about 4.5% of the library has one in this group of screens.
dFosB act: enhances mouse delta FosB homodimer DNA binding; purified delta FosB, TAMRA-CDK5 oligo fluorescence polarization; percent of positive-control signal above neutral wells; activation, % at 25 µM; hit rate 0.99% among 340,000;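 active means mean activation above about 17%, with every replicate also reaching it, limit read from the data, passing the limit was not always enough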
Target sequence (P13346 whole entry, looked up): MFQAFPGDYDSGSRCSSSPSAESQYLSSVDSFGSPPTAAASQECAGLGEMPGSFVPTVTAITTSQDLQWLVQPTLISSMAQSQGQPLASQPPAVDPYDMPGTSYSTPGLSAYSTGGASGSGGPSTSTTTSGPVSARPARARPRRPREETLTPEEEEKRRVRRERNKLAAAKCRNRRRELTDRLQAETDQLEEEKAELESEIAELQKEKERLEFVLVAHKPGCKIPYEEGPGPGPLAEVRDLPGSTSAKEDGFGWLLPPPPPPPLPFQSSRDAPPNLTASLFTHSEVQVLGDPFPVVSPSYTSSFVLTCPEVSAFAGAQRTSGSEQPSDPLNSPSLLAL
EBNA-1 inhibitor: blocks EBNA-1 binding to DNA; EBNA-1 DNA binding, fluorescence polarization; inhibition, % at 14.8 µM; hit rate 0.34% among 300,000; AID 1950; in the data active means inhibition above about 28%
ZTA DNA inh: ZTA (EBV) inhibition in EBNA-1 counter-screen; P03206; ZTA-DNA binding, fluorescence polarization; inhibition, % at 11 µM; hit rate 0.15% among 320,000; in the data active means inhibition above about 33%
Rpn11 inh: Rpn11 (human) deubiquitinase inhibition | O00487 | human 26S proteasome, Ub4-pepOG fluorescence polarization; 20S core pre-blocked with epoxomicin | inhibition, % at 20 µM | hit rate 0.59% among 360,000;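 active means inhibition at 20 µM, scaled to each plate's controls, above about 33%, limit read from the data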
Target sequence (O00487 whole entry, looked up): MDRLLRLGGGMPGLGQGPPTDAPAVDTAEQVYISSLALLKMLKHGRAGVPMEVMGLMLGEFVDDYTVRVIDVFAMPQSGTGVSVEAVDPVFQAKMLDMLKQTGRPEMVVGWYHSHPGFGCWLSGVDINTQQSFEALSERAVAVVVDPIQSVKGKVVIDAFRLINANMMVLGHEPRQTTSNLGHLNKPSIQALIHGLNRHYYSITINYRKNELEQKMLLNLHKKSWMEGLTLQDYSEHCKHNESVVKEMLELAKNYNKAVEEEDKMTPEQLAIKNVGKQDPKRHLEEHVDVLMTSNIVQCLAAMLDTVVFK
NR3A LBD binder: NR3A (human) ligand-binding domain modulation; NR3A LBD differential scanning fluorimetry, Tm shift; 0% = protein alone, 100% = glycine-bound protein; Tm shift relative to glycine control, % at 25 µM; hit rate 2.5% among 340,000; AID 1259313;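 active means melting temperature shift of at least 10% of the positive control shift, at one fixed dose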
TPT1 inhibitor: inhibitors of Candida albicans tRNA 2'-phosphotransferase TPT1; recombinant caTPT1, FP RNA substrate dephosphorylation; inhibition, % at 5 µM; AID 1962; hit rate 0.81% among 300,000;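 active means inhibition above the mean of all tested compounds plus 3 SD, set per screening campaign, cut at about 24% in these data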;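 further: plate controls were DMSO alone for no effect and ferristatin control at 100 nM for full effect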
caTPT1 confirm: confirmation of Candida albicans TPT1 inhibitors; shares compounds with TPT1 inhibitor; recombinant caTPT1, fluorescence polarization, RNase T1 coupled; inhibition, % at 5 µM; hit rate 74% among 2,400;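 active means inhibition above the primary screen limit, the mean inhibition of all tested compounds plus 3 SD, cut at about 25% in these data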
RNase T1 counter: counter-screen for TPT1 inhibitors: inhibitors of Aspergillus oryzae RNase T1; hit rate 83% among 2,400; RNase T1 cleavage, fluorescence polarization, 1536-well; inhibition, % at 5 µM; shares compounds with TPT1 inhibitor;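 active means inhibition above the solvent-only control well mean plus 3 SD, limit set per screening run, cut at about 23% in these data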;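 further: plate controls were DMSO wells with enzyme for no effect and wells without RNase T1 for full effect; inhibitors block cleavage so intact labeled substrate keeps polarization high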
Target sequence (P00651 whole entry, looked up): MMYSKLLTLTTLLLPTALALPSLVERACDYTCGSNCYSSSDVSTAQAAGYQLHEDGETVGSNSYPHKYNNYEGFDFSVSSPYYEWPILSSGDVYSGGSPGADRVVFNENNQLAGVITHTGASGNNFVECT
ZTA inh confirm: confirmation of Epstein-Barr virus ZTA DNA binding inhibitors. shares compounds with ZTA DNA inh. Zta-ZRE DNA binding, fluorescence polarization. inhibition, % at 11.1 µM. hit rate 30% among 320;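 active means mean inhibition across triplicate runs above the hit threshold derived for the original primary screen, cut at about 33% in these data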;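 further: 0% = Zta with DMSO and 100% = wells lacking Zta protein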
EBNA1 counter: counter-screen for ZTA inhibitors: EBNA-1 DNA binding inhibition. shares compounds with ZTA DNA inh. fluorescence polarization. inhibition, % at 14.8 µM. 320 tested, under 10 active. AID 2362; call rule not given here
Rpn11 inh conf: Rpn11 inhibition confirmation, single concentration; shares compounds with Rpn11 inh; purified human 26S proteasome, Ub4-pepOG fluorescence polarization; proteasome pretreated with epoxomicin; inhibition, % at 20 µM; hit rate 29% among 1,900
MMP-2 inh: blocks human MMP-2, flagging nonselective RPN11 hits; shares compounds with Rpn11 inh; recombinant MMP-2, FRET peptide cleavage fluorescence; inhibition, % at 20 µM; hit rate 4% among 1,900; AID 602330;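 further: human MMP-2 activated beforehand with APMA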
Thrombin FP: thrombin (bovine) inhibition counter-screen; shares compounds with Rpn11 inh; bovine thrombin cleavage of Ub4-pepOG, fluorescence polarization; inhibition, % at 20 µM; hit rate 13% among 1,900; AID 602333;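 active means mean inhibition at least 40% at 20 µM, or signal 3 deviations below plate average, so some actives read negative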;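 further: plate controls were thrombin with DMSO for no effect and buffer wells lacking thrombin for full effect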
* = called active by the depositor; nt = no result shown; + = active, no number. Unless noted, no stated cut-off is given here; in the data, active means inhibition above about 40%; inactive means the rest.

SMILES | dFosB act | EBNA-1 inhibitor | ZTA DNA inh | Rpn11 inh | NR3A LBD binder | TPT1 inhibitor | caTPT1 confirm | RNase T1 counter | Rpn11 inh conf | MMP-2 inh | Thrombin FP | others
C[C@H]1CN([C@@H](C)CO)C(=O)c2cccc(NC(=O)c3ccc(-c4nccs4)cc3)c2O[C@@H]1CN(C)C(=O)NC1CCCCC1 | -1.8 | nt | nt | 7.1 | 0.1 | nt | nt | nt | nt | nt | nt
O=C(N/N=C/c1sc(N2CCOCC2)nc1-c1ccccc1)c1cccc(S(=O)(=O)N2CCCC2)c1 | -12.3 | -4.1 | -15.1 | 71.1* | -6.1 | 35.4* | 34.3* | 43.0* | 94.3* | 12.5 | 69.2*
CCSc1n[nH]c2nc3c(c(=O)n12)C1(CCCC1)Cc1ccccc1-3 | 8.0 | -14.5 | 20.3 | 3.4 | -3.7 | 2.0 | nt | nt | nt | nt | nt
Cc1cc(N=Nc2ccccc2C(=O)O)c(C)c(C)c1O | -7.9 | 8.1 | -1.1 | 91.5* | -0.9 | 41.4* | 41.9* | 59.8* | 68.6* | -1.0 | 48.2*
Cc1cc(O)c(C(C)C)cc1N=Nc1ccccc1C(=O)O | 1.8 | -2.1 | -0.5 | 41.3* | 0.3 | 26.5* | 31.0* | 47.7* | 22.9 | -20.3 | 27.0
NS(=O)(=O)c1ccc(Nc2ccc([N+](=O)[O-])c3nonc23)cc1 | 6.0 | 3.2 | -3.0 | 56.2* | -3.5 | 38.3* | 47.7* | 61.9* | 44.5* | -70.7 | 33.7
COc1ccc(N=C2NC(=O)/C(=C/c3ccc(O)c(OC)c3)S2)cc1 | -14.0 | -5.1 | -14.4 | 145.3* | 19.8* | 31.5* | 43.8* | 51.8* | 49.3* | 1.7 | 68.0*
COc1ccccc1NS(=O)(=O)c1cc([N+](=O)[O-])ccc1N/N=C/c1c[nH]c2ccccc12 | 5.9 | -4.0 | 17.5 | 46.7* | 22.8* | 128.9* | 106.2* | 107.0* | 18.9 | -36.8 | 9.0
COc1ccc(N=Cc2c(O)c3ccccc3n2C(C)=O)cc1 | -19.3 | 8.8 | 11.5 | nt | -0.7 | 121.8* | 130.9* | 128.5* | nt | nt | nt
C/C(=N\N1CCN(c2ccccc2)CC1)c1ccncc1 | 3.6 | 8.9 | -0.7 | 6.7 | -1.6 | -1.6 | nt | nt | nt | nt | nt
Cc1ccsc1/C=N/NC(=O)c1nnn(-c2nonc2N)c1C | 5.0 | -11.2 | -10.2 | 3.5 | 5.4 | -1.1 | nt | nt | nt | nt | nt
O=C(N/N=C/c1cc(Br)cc(Cl)c1O)c1ccc2c(c1)OCO2 | -3.7 | -3.5 | 1.1 | + | 10.5* | 35.2* | 32.5* | 44.6* | 198.2* | 24.8 | 13.4
O=C(CCc1ccccc1)NC(=S)Nc1ccccc1Br | -9.1 | -10.1 | -22.2 | -0.1 | -4.3 | -3.3 | nt | nt | nt | nt | nt
O=C1CC(=O)N(Cc2ccco2)C(=S)N1 | 2.4 | 6.2 | 54.8* | 190.9* | -3.8 | 111.0* | 20.9 | 30.9* | 101.8* | 81.8* | + | ZTA inh confirm=-3.2;EBNA1 counter=-5.7
O=[N+]([O-])c1ccc(CSC2=NCCS2)cc1 | -3.5 | 2.7 | 6.1 | -1.0 | -2.2 | -0.1 | nt | nt | nt | nt | nt
COc1ccc(CNC(=O)c2cc(-c3cc(C)ccc3O)n[nH]2)cc1 | -2.2 | 11.2 | 0.3 | -2.4 | -7.2 | -1.7 | nt | nt | nt | nt | nt
O=C(N/N=C\c1ccc(CN(Cc2ccc(Cl)cc2)S(=O)(=O)c2ccccc2)o1)C(=O)Nc1ccc(F)cc1 | 7.1 | 13.4 | 6.5 | 1.2 | -1.9 | 1.4 | nt | nt | nt | nt | nt
Cn1c(=O)n(C)c2cc(/C=C(/C#N)C(=O)NCc3ccco3)ccc21 | -8.2 | 8.6 | -5.8 | -6.3 | 0.7 | 0.6 | nt | nt | nt | nt | nt
COc1ccc(-c2nnc(C)c3nocc23)cc1 | -11.8 | -1.9 | -3.1 | 89.0* | 0.5 | 67.3* | 60.1* | 69.0* | 48.4* | -5.4 | 40.0
CCN(CC)CCOc1ccccc1C(C)=O | 7.1 | -1.1 | -3.9 | 0.9 | 1.1 | -1.6 | nt | nt | nt | nt | nt
O=C1N=C(N2CCC(Cc3ccccc3)CC2)S/C1=C/c1cn[nH]c1-c1ccccc1 | 15.2 | 4.8 | -0.3 | -0.2 | 0.1 | 2.4 | nt | nt | nt | nt | nt
COc1ccc(N=Cc2sc(O)c3ccccc23)cc1 | -5.8 | -4.2 | -10.5 | nt | -11.3 | 147.3* | 119.5* | 115.7* | nt | nt | nt
Cc1ccc(NC(=O)c2csc(-c3ccccc3)c2C)cc1 | 7.4 | nt | nt | -3.0 | -26.1 | nt | nt | nt | nt | nt | nt
COC(=O)CC1(C(=O)OC)Oc2ccc(Br)cc2C(=O)N1c1cc(Cl)c(Cl)cc1Cl (stereo unspecified) | -6.5 | -1.6 | -5.0 | -1.9 | 0.2 | -0.3 | nt | nt | nt | nt | nt
Cc1ccccc1N=C1NC(=O)/C(=C/c2cccn2C)S1 | -3.6 | -4.7 | -0.3 | 54.5* | -1.9 | 37.9* | 28.5* | 38.8* | 39.5 | 4.9 | 43.9*
SMILES | dFosB act | EBNA-1 inhibitor | ZTA DNA inh | Rpn11 inh | NR3A LBD binder | TPT1 inhibitor | caTPT1 confirm | RNase T1 counter | Rpn11 inh conf | MMP-2 inh | Thrombin FP | others
COc1ccc2o/c(=N/NC(=O)c3cccs3)c(C(N)=O)cc2c1 | -8.4 | -3.1 | 2.2 | 44.4* | 0.0 | 51.6* | 67.6* | 78.7* | 70.2* | -28.4 | 43.1*
O=[N+]([O-])c1ccc(N/N=C/c2ccc[nH]2)cc1 | -2.5 | 1.1 | 14.5 | 66.6* | 25.1* | 64.4* | 64.8* | 75.5* | 51.0* | 30.2 | 34.2
Cn1cccc1C(=O)OCC(=O)NC(=O)NC1CCCCC1 | -2.5 | -3.9 | 7.7 | -2.0 | -0.6 | -4.3 | nt | nt | nt | nt | nt
O=C(COc1ccc(/C=N/NS(=O)(=O)c2ccccc2)cc1)NCc1ccccc1 | -3.3 | -8.9 | -11.5 | 5.5 | -1.6 | -5.9 | nt | nt | nt | nt | nt
COc1cccc(NC2=Nc3cccc4cccc2c34)c1 | -1.8 | -1.7 | 8.3 | 45.2* | -13.7 | 24.8* | 34.9* | 44.4* | 44.3* | -25.8 | 20.9
CC1CCC(NC(=O)c2ccc3c(c2)S(=O)(=O)c2ccccc2C3=O)CC1 (stereo unspecified) | -6.7 | 13.7 | 9.2 | 3.3 | -10.6 | -0.2 | nt | nt | nt | nt | nt
CC(C)NC(=O)CC1C(=O)N(Cc2ccccc2)C(C)c2nc3ccccc3n21 (stereo unspecified) | 1.6 | -4.5 | -23.9 | 2.7 | 0.0 | -1.1 | nt | nt | nt | nt | nt
O=[N+]([O-])c1ccc(N/N=C/c2cn(-c3ccccc3)nc2-c2ccccc2)cc1 | -4.2 | -1.1 | 16.2 | 47.9* | 40.8* | 118.2* | 103.3* | 111.0* | 25.6 | -19.5 | 10.1
